The source of these data is PubChem BioAssay (Tox21).

Assay [1] can be described thus: qHTS RealTime-Glo MT Cell Viability Assay in HEK293 cells - 0 hour (AID 1224880). Also: top concentration of the series differs between compounds; nearly all actives have a fitted effect of over 45% in size. The method, boiled down: (§1)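 Cells were seeded together with NanoLuc luciferase and a prosubstrate that viable cells reduce to a luciferase substrate. After a 5 h incubation at 37 C/5% CO2, compounds were added and luminescence was measured repeatedly during 40 h of treatment.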
For orientation: Quantitative high-throughput screening tests each substance at several concentrations.

Assay [2] can be described thus: A CellTox Green Cytotoxicity Assay to monitor cytotoxicity in HepG2 cells - 32 hour (AID 1224883). Also: nearly all actives have a fitted effect of over 50% in size. The method, boiled down: (§2)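 Read-out is fluorescence of a cyanine dye excluded from live cells that stains DNA of dead HepG2 cells, with signal proportional to cytotoxicity. Plates were read at 0, 8, 16, 24, 32 and 40 h after compound addition.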
Assay [3] can be described thus: A CellTox Green Cytotoxicity Assay to monitor cytotoxicity in HEK293 cells - 8 hour (AID 1224884). Also: nearly all actives have a fitted effect of over 35% in size. The essentials: (§3)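 Nonlytic real-time cytotoxicity: HEK293 + CellTox Green reagent plated, 5 h preincubation, pintool compound addition (23 nL in DMSO), 37 C for 40 h, fluorescence measured at successive time points.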
Assay [4] in a line: qHTS RealTime-Glo MT Cell Viability Assay in HepG2 cells - 16 hour (AID 1224885). Also: nearly all actives have a fitted effect of over 50% in size. The method, boiled down:
(§4)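 Tox21 10K library screened in qHTS format on HepG2 cells carrying RealTime-Glo reagents. Compounds were added after a 5 h preincubation, and the luminescent signal from continuous culture was measured repeatedly during 40 h treatment.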

The nature of assay [5]: qHTS RealTime-Glo MT Cell Viability Assay in HEK293 cells - 24 hour (AID 1224886). Also: top concentration of the series differs between compounds; nearly all actives have a fitted effect of over 50% in size. The essentials: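 Luminescence generated by NanoLuc from substrate produced by living HEK293 cells served as the viability signal. Each value reflects the reading at its stated time point during continuous 40 h compound exposure at 37 C.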
The nature of assay [6]: qHTS RealTime-Glo MT Cell Viability Assay in HEK293 cells - 8 hour (AID 1224887). Also: nearly all actives have a fitted effect of over 50% in size. Also: potency is read from the fitted curve at half-maximal effect. The method, boiled down: as §1
Assay [7] is described as follows: A CellTox Green Cytotoxicity Assay to monitor cytotoxicity in HEK293 cells - 16 hour (AID 1224888). Also: nearly all actives have a fitted effect of over 35% in size. The method, boiled down:
as §3

A short description of assay [8]: qHTS RealTime-Glo MT Cell Viability Assay in HepG2 cells - 0 hour (AID 1224889). Also: nearly all actives have a fitted effect of over 50% in size. The method, boiled down:
as §4

Assay [9] is described as follows: A CellTox Green Cytotoxicity Assay to monitor cytotoxicity in HepG2 cells - 8 hour (AID 1224890). Also: nearly all actives have a fitted effect of over 45% in size. The essentials:
as §2

Assay [10] can be described thus: qHTS assay to identify small molecule antagonists of the estrogen receptor alpha (ER-alpha) signaling pathway using the BG1 cell line in the presence of 0.1 nM 17-beta-estradiol - cell viability counter screen (AID 1259241). Also: nearly all actives have a fitted effect of over 40% in size. The method, boiled down:
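VM7Luc4E2, 4,000 cells/well, phenol red-free medium + 10% charcoal-stripped FBS; 24 hr plating; cpd + 0.1 nM E2 final, 22 hr 37C/5% CO2; CellTiter-Fluor 30 min, fluorescence.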

Assay [11] is described as follows: qHTS assay to identify small molecule antagonists of the androgen receptor (AR) signaling pathway using the MDA cell line in the presence of 0.5 nM R1881 - cell viability counter screen (AID 1259242). Also: nearly all actives have a fitted effect of over 45% in size. The essentials: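 Counter screen for cytotoxicity run in the same wells as the AR antagonist reporter screen: MDA-kb2 cells were treated 16 hr with test compounds and 0.5 nM R1881, then live-cell protease activity was measured by fluorescence.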

Assay [12] deals with Androgen receptor (Homo sapiens) (UniProt P10275). Kind of assay: qHTS assay to identify small molecule antagonists of the androgen receptor (AR) signaling pathway using the MDA cell line in the presence of 0.5 nM R1881 (AID 1259243). Also: nearly all actives have a fitted effect of over 50% in size. The essentials:
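Luciferase luminescence is the read-out: compounds are tested for suppressing 0.5 nM R1881-driven MMTV reporter activity in MDA-kb2 cells after 16 hr at 37C.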

Assay [13] concerns the target Estrogen receptor (Homo sapiens) (UniProt P03372). Kind of assay: qHTS assay to identify small molecule antagonists of the estrogen receptor alpha (ER-alpha) signaling pathway using the BG1 cell line in the presence of 0.1 nM 17-beta-estradiol (AID 1259244). Also: nearly all actives have a fitted effect of over 50% in size. The essentials: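 Cells: VM7Luc4E2, endogenous ER-alpha, 4x ERE-luc stable. Pre-culture 5 d, phenol red-free, charcoal-stripped FBS. Plated 24 h, compound + E2 0.1 nM final, 22 h 37C/5% CO2. Readout ONE-Glo luminescence.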

Assay [14] in a line: qHTS assay to identify small molecule HDAC inhibitors - cell viability counter screen (AID 1259365). The essentials: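 Luminescence from CellTiter-Glo, developed 30min at room temperature, reports viability of wild-type HCT-116 cells treated 2hr with compounds at 37 C and 5% CO2 after overnight plating.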
A short description of assay [15]: A CellTox Green Cytotoxicity Assay to monitor cytotoxicity in HepG2 cells - 0 hour (AID 1224882). Also: nearly all actives have a fitted effect of over 35% in size. The method, boiled down: as §2
The nature of assay [16]: qHTS assay to identify small molecule HDAC inhibitors (AID 1259364). Also: top concentration of the series differs between compounds; nearly all actives have a fitted effect of over 45% in size. The essentials: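 Luminescence from a cell-permeant luminogenic class I/II HDAC substrate reports endogenous deacetylase activity in intact HCT-116 cells treated with compounds for 2 h.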
The nature of assay [17]: qHTS assay to identify small molecule agonists of the sonic hedgehog signaling (Shh) pathway - cell viability counter screen (AID 1259366). Also: nearly all actives have a fitted effect of over 50% in size. The essentials: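 Cytotoxicity counter screen run in the same wells as the Shh reporter assay. NIH/3T3 cells carrying a Gli1 response element–driven luciferase were treated with DMSO-dissolved compounds for 24hr, and live-cell protease activity was measured with CellTiter-Fluor.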

Assay [18] in a line: qHTS assay to identify small molecule antagonists of the sonic hedgehog signaling (Shh) pathway - cell viability counter screen (AID 1259367). Also: nearly all actives have a fitted effect of over 55% in size. The essentials: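 Cells: 3T3 Gli1-Luc, 2,000/well, 4 hr pre-incubation. Compounds in DMSO, then conditioned medium. Incubation 24 hr, 37C, 5% CO2. CellTiter-Fluor at 23 hr, 1 hr, fluorescence.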
A short description of assay [19]: A CellTox Green Cytotoxicity Assay to monitor cytotoxicity in HEK293 cells - 32 hour (AID 1224881). Also: nearly all actives have a fitted effect of over 40% in size. The essentials:
as §3

Assay [20] can be described thus: qHTS assay to identify small molecule phospholipidosis (PLD) inducers (AID 1259344; active = well fitted curve in the direction sought with a large enough effect; an effect the other way counts as inactive or inconclusive). The method, boiled down:
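Phospholipidosis is scored by imaging LipidTOX-stained pits in HepG2 cells exposed to compound for 24 h at 37 C; pit counts and integrated intensities per well and per cell serve as outputs.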

A number with no mark means an inactive call. Inconclusive results are not listed. The source made the active and inactive calls. Unless noted, calls follow the shape of the dose curve; as a rule, active = well fitted curve in the direction sought with a large enough effect in the repeat runs; inconclusive = weak or mixed curves; inactive = no such curve, though single readings can be large; an effect the other way counts as inactive or inconclusive.

Chain of Androgen receptor (Homo sapiens) (P10275 whole entry, looked up): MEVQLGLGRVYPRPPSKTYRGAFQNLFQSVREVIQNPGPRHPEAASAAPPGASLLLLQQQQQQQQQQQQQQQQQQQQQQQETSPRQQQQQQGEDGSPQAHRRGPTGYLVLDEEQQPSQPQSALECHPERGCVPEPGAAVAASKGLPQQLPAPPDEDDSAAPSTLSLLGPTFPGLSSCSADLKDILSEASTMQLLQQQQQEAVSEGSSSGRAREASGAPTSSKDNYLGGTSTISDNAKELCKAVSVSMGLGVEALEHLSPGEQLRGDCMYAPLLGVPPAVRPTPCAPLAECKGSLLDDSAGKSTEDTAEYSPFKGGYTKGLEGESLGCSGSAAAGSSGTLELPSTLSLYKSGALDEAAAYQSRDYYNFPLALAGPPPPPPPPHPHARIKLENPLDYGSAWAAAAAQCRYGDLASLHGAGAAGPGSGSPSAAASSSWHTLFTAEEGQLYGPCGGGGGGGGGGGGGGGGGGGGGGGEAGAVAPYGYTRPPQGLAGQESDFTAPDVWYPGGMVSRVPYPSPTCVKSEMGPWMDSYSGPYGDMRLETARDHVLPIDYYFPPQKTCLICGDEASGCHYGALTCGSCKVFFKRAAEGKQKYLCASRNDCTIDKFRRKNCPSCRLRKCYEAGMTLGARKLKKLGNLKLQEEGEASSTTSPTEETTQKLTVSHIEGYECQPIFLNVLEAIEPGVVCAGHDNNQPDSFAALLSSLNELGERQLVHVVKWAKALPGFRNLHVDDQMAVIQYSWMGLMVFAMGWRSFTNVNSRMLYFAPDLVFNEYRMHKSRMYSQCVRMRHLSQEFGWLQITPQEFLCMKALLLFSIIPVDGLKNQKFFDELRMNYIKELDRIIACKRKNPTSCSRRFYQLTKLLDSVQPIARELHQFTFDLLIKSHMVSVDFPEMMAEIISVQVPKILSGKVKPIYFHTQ
Chain of Estrogen receptor (Homo sapiens) (P03372 whole entry, looked up): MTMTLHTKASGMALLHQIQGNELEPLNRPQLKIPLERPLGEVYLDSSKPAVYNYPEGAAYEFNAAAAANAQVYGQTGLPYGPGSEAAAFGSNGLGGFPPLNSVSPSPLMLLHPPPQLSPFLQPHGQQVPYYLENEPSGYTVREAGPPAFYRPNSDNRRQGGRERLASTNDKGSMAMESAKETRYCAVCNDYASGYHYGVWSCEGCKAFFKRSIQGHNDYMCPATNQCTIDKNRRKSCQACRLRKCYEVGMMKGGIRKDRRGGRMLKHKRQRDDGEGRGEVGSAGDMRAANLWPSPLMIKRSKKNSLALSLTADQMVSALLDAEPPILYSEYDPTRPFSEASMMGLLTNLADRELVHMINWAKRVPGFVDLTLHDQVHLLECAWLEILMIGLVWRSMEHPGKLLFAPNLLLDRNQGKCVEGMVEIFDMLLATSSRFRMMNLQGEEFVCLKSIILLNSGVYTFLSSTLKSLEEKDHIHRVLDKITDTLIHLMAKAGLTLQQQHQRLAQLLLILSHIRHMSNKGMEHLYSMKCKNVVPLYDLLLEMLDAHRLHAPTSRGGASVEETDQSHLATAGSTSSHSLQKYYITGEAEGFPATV

In the case of `OP(O)c1ccccc1`, the compound was called inactive in assay [1], in [8], in [10] and in assay [14]. Also, the Potency result in [2], in [3], in assay [4], in [5], in [6] and in assay [7] was “inactive” in each case. Moreover, the Potency entry in assay [9], in assay [11], in [12] and in [13] was “inactive” throughout.

Take `COC(=O)c1ccccc1CS(=O)(=O)NC(=O)Nc1nc(OC)cc(OC)n1`: the compound was called inactive in [1], in assay [15], in [8], in assay [10] and in assay [14]. In addition, the Potency entry in assay [3], in assay [4], in assay [5], in assay [6], in assay [7] and in [9] was “inactive” in each case. Also, the Potency result in assay [11], in [13], in [16], in assay [17] and in assay [18] was “inactive” in each case.

In the case of `CCC1(c2ccccc2)C(=O)N(COC)C(=O)N(COC)C1=O`, the Potency entry in assay [19], in [2], in [3], in assay [4], in [5] and in assay [6] was “inactive” throughout. In addition, the Potency entry in [7], in assay [9], in assay [11], in [12], in [20] and in assay [17] was “inactive” in each case. Moreover, the outcome in [15], in [8], in assay [10] and in assay [14] was inactive.

With `ClCC1CO1` (stereo not given), the Potency entry in [19], in [2], in assay [3], in assay [4], in assay [5] and in assay [6] was “inactive” throughout. The Potency entry in assay [7], in assay [9], in assay [11], in assay [13], in assay [20] and in [17] was “inactive” in each case. The Potency result in [18] is “inactive”. For the same compound, the compound was classed as inactive in assay [8], in [10] and in assay [14].

For the compound `Cn1c(CCCC(=O)O)nc2cc(N(CCCl)CCCl)ccc21`, the Potency entry in [19], in assay [3], in assay [4], in assay [5], in [6] and in assay [7] was “inactive” throughout. In addition, the Potency result in assay [9], in assay [11], in assay [13], in assay [20], in assay [16] and in assay [17] was “inactive” each time. The Potency result in assay [18] is “inactive”. The result in assay [15], in assay [8], in [10] and in assay [14] was inactive.

With `CCOC(=O)C(Cl)Cc1cc(-n2nc(C)n(C(F)F)c2=O)c(F)cc1Cl` (stereo not given), the Potency result in assay [19], in [2], in [3], in assay [5], in assay [7] and in [9] was “inactive” in each case. Moreover, the Potency result in assay [11], in [13], in [16] and in assay [18] was “inactive” each time. Besides, the call in [15], in [8], in [10] and in assay [14] was inactive. In addition, the Potency in [6] was 49 µM (active).

`CCc1ccc(C2CCNCC2)cc1`: the call in assay [15], in assay [8], in assay [10] and in assay [14] was inactive. Moreover, the Potency result in assay [2], in assay [3], in assay [4], in assay [5], in [6] and in [7] was “inactive” in each case. Besides, the Potency entry in assay [11], in [12], in [13], in assay [16], in assay [17] and in assay [18] was “inactive” each time.

With `CCCOc1nn(C(=O)NS(=O)(=O)c2ccccc2C(=O)OC)c(=O)n1C`, the Potency entry in assay [19], in [2], in [3], in assay [4], in assay [5] and in [6] was “inactive” throughout. Besides, the Potency entry in assay [7], in [9], in [11], in assay [12], in assay [16] and in assay [18] was “inactive” throughout. For the same compound, the outcome in [8], in assay [10] and in [14] was inactive.
